# Reference: the supplement of paper PMC10338343
# ± gives the standard deviation. Over roughly 8,200 sequences, “pre-steady-state target cleavage rate” has its median near 0.024; the highest 2% begin near 1.3. The full list was thinned out, with the highest values kept by preference.
# System: MIWI (PIWIL1) piRISC loaded with L1MC piRNA (30 nt)
# Assay: pre-steady-state target cleavage rate (min^-1); MIWI and MILI are mouse PIWI proteins and EfPiwi is from a freshwater sponge; tags in brackets are library labels; higher = faster piRNA-guided slicing of the target
# Settings: guide: L1MC piRNA 5'p-UAACUAAAUACUAUGCAAGCUGUAGGUCCU
# Summary of the method: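 The method was Cleave-'n-Seq, in which uncleaved targets from a transcribed, DNA-blocked target RNA library were sequenced after exposure to active affinity-purified piRISC carrying one synthetic guide, with or without GTSF1 partner protein. Reactions contained 0.1 nM library, 1 nM piRISC and, where present, 500 nM GTSF1 in HEPES–potassium acetate buffer at 33 °C for 0–8 or 0–960 min. Reads were normalised to depth and to weakly complementary targets, three trials were pooled, and k3 was capped at 0.0001 min^-1. The pre-steady-state cleavage rate came from a burst-and-steady-state fit.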
# [1] = auxiliary factor: 500 nM mouse GTSF1
# [2] = auxiliary factor: none (no GTSF1)
Sequence,pre-steady-state target cleavage rate [1],pre-steady-state target cleavage rate [2]
UGGACCUACAGCGUGCAUAGUAUUUAGUUA,1.43 ± 0.065,0.0647 ± 0.013
AGGACCUACUGCAUGCAUAGUAUUUAGUUA,1.3 ± 0.06,0.0566 ± 0.01
UCCUCCUUCAGCUUGCAUAGUAUUUAGUAA,0.717 ± 0.04,0.0202 ± 0.0041
UCGACCUACAGCUUGCAAGUAUUUAGUUA,0.427 ± 0.038,0.00682 ± 0.0023
UCCUCCUAACAGCUUGCAUAGUAUUUAGUUA,0.591 ± 0.025,0.0508 ± 0.0092
UCCACCUACAGACUUGCAUAGUAUUUAGUUA,0.606 ± 0.06,0.0272 ± 0.0043
UGGACCUACUAGCUUGCAUAGUAUUUAGUUA,0.63 ± 0.036,0.0509 ± 0.01
UGCACCUACAGGUUGCAUAGUAUUUAGUUA,0.859 ± 0.15,0.0244 ± 0.0052
UCCACCUACAGCUUGCAUUGUAUUUACAAA,0.112 ± 0.024,
UCGACCUCCAGCUUGCAUAGUAUUUAGUUA,1.17 ± 0.06,0.0635 ± 0.0099
AGGACCUACAGCUAGCAUAGUAUUUAGUAA,0.836 ± 0.073,0.0193 ± 0.0066
UCCACCUACAGCUUGCGUAGUAUUUAGUUA,1.26 ± 0.049,0.0423 ± 0.0094
AGGACCUACAGCUUGGAUAGUAUUUAGUAA,1.02 ± 0.063,0.0552 ± 0.012
UCCUGGAUCAGCUUGAUAGUAUUUAGUUA,0.0664 ± 0.007,0.00393 ± 0.0017
UCCACCUACAGCUUACAUAGUAUUUAGUUA,0.753 ± 0.034,0.0222 ± 0.0039
UCCUGCUUACAGCUUGCAUAGUAUUUAGUUA,1.48 ± 0.13,0.0826 ± 0.02
UCCUGCUACAGCUUGCAUGUAUUUAGUUA,0.413 ± 0.054,0.00516 ± 0.0026
UGGACGUACAGCUUGCAUAGUAAUUAGUUA,0.725 ± 0.048,0.0371 ± 0.0089
UGGAGCUAGAGCUUGCAUAGUAUUUAGUUA,0.707 ± 0.048,0.0402 ± 0.0068
UGGACCUACAGCUUGCAAAGUAUUUAGUUA,1.36 ± 0.058,0.0474 ± 0.0097
AGGACCUACAGCUUGCAUAGUAUUAUCUAA,0.404 ± 0.066,

Sequence,pre-steady-state target cleavage rate [1],pre-steady-state target cleavage rate [2]
UGGACCUACAGUUUGCAUAGUAUUUAGUUA,1.5 ± 0.088,0.0675 ± 0.013
UGGACCAACAGCUUCCAUAGUAUUUAGUUA,0.0364 ± 0.0068,0.00383 ± 0.0016
UCCUGCUACAGCUUGCUUAGUAUUAAGUUA,0.403 ± 0.038,0.00887 ± 0.0026
UCCUCCUACAGCUUGCAUUGAAUUUAGUUA,0.183 ± 0.018,0.00617 ± 0.0025
UCCUCCUACAGCUUGCAUGUAUUUAGUUA,0.428 ± 0.051,0.00445 ± 0.0018
UCGACCUACCAGCUUGCAUAGUAUUUAGUUA,1.29 ± 0.064,0.0725 ± 0.016
UCCUCCUACUGCUUGCAUAGUAUAUAGUUA,0.472 ± 0.026,0.0228 ± 0.0045
UCCUGGAUGAGCUUGCAUAGUGUUUAGUUA,0.708 ± 0.06,0.0494 ± 0.01
UGGACCUUCAGCUUGCAAAGUAUUUAGUUA,1.34 ± 0.073,0.0368 ± 0.0084
UCGACCUACAGCUUGCAAUCUAUUUAGAAA,0.129 ± 0.033,
UCCUGGUACAGCUUGCAUAGUAAAUUCAAA,0.00975 ± 0.0053,
UCCUGGAUCAGCUUGCUUAGUAUUUAGAAA,0.116 ± 0.021,0.00482 ± 0.0028
UCGACCUACAGCUUGCAGAGUAUUUAGUUA,1.05 ± 0.066,0.0315 ± 0.0073
UCCUGGAACAGCUUGGAUAGUAUUUUGUUA,0.745 ± 0.075,0.0289 ± 0.0047
UCCUGGAUGUCCUUGCAUAGUAUUUAGUCA,0.0473 ± 0.011,0.00568 ± 0.0021
AGGACUCUACAGCUUGCAUAGUAUUUAGUUA,1.28 ± 0.069,0.0617 ± 0.011
UCCACCAACAGCUAGCAUAGUAUUUAGUUA,0.97 ± 0.033,0.0197 ± 0.0045
UCGACCAACAGCUUGCAAAGUAUUUAGUUA,1.29 ± 0.043,0.0448 ± 0.01
UCCACCUAGUGCUUGCAUAGUAUUUUCAAA,0.0568 ± 0.012,
UCCUCCAUACAGCUUGCAUAGUAUUUAGUUA,0.364 ± 0.019,0.0335 ± 0.0051
UGGACCUACAGGAUGCAUAGUAUUUACAAA,0.216 ± 0.039,

Sequence,pre-steady-state target cleavage rate [1],pre-steady-state target cleavage rate [2]
UCCUCCUACACGUUGCAUAGUAUUUAGUAA,0.507 ± 0.035,0.00568 ± 0.0015
UCCUGCUACAGCUAGCAUAGUAUUUACAAA,0.234 ± 0.049,
UCGACCUACUGCUUGCAUACUAUUUAGUUA,0.345 ± 0.014,0.0294 ± 0.0065
UGGUCCUACAGCUUGCAAAGUAUUUAGUUA,1.13 ± 0.04,0.0413 ± 0.0067
UCCUGUUACAGCUUGCAUAGUAUUUAGUUA,1.28 ± 0.058,0.0747 ± 0.013
UGGACCCACAGCUUGCAUAGUAUUUAGUUA,1.43 ± 0.091,0.0699 ± 0.011
UCCACCUACAGCUUGGUAAGUAUUUAGUUA,0.0619 ± 0.011,
UGGACCUACAGCUUAGCAUAGUAUUUAGUUA,1.45 ± 0.08,0.0281 ± 0.0051
UCCUCCUACAGCUUGCAUAAUAUUUAGUUA,0.52 ± 0.03,0.0234 ± 0.0044
UCGACCUACAGCGUUGCAUAGUAUUUAGUUA,1.21 ± 0.073,0.0561 ± 0.01
UCGAGCUACAGCUUGCAUAGUAUUUAGAUA,0.443 ± 0.041,0.0206 ± 0.0046
UCCACCUACAGCUUGCAAUCUAUUUAGUUA,0.194 ± 0.018,
AGGACCUACAGCUUGCAUAGUAUUAUAGUUA,1.05 ± 0.078,0.0707 ± 0.015
UCCAGCUACAGCUUGGAUAGUAUUUAGUUA,1.31 ± 0.12,0.0456 ± 0.0069
UCGACCUACAGGUUGCAUAGUAUUUACUUA,0.296 ± 0.04,0.025 ± 0.0051
UCCUGGAACUCGUUGCAUAGUAUUUAGUAA,0.071 ± 0.011,0.00318 ± 0.0021
UCCUGGUAAAGCUUGCAUAGUAUUUAGUUA,0.551 ± 0.037,0.0419 ± 0.0086
UCCUGCUACAGCUUGCUUAGAAUUUAGUUA,0.247 ± 0.026,0.00845 ± 0.0029
UCCUGGUACAGCUUGCAUCGUAUUUAGUUA,0.203 ± 0.024,0.0269 ± 0.0059
UGGACCUACUGCUUGCAUAGUAUUUAGUAA,0.708 ± 0.039,0.0421 ± 0.008
UGGAGCUACAGCUUGCAUAGUAUUUAGUUA,1.25 ± 0.045,0.0783 ± 0.012
